High-throughput results: PubChem BioAssay, National Center for Advancing Translational Sciences (NCATS)
Sampled rows, rich in hits. Any-hit rate of the full collection: about 3.8%.
ATXN viability: reduces viability in counter-screen for ATXN expression inhibitors | S2 cells (HEK-293 line with an ATXN2-luciferase reporter) viability, CellTiter-Fluor protease fluorescence, 24 h | Potency, µM (doses to about 56.7 µM), usual class: cytotoxic | 400,000 tested, 0.49% active | AID 651635; further: nearly all actives have a fitted effect of over 40% in size
ATXN2 expr inh: ATXN2 expression inhibition. HEK-293 ATXN2-luciferase reporter, luminescence, 24 h. Potency, µM (top dose mostly 57 µM), actives largely listed as inhibitors. 360,000 tested, 0.72% active. AID 1745845; further: nearly all actives have a fitted effect of over 55% in size
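qHTS (up to 57 uM final) was run with 24 h compound exposure of reporter cells at 37 °C. Each well was multiplexed: SteadyGlo luminescence measured ATXN2-luciferase expression after a fluorogenic Gly-Phe-AFC viability readout (25 uM final).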
HepG2 viability: HepG2 cytotoxicity, counter-screen for TGF-b inhibitors; Potency, µM (titrated, usually from 46.1 µM), usual class: cytotoxic; 410,000 tested, 0.76% active; HepG2 CAGA-GFP viability, ATP luminescence, 18 h; AID 588856
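CellTiter-Glo luminescence gave cytotoxicity after 18 hours at 37 degrees C. The cells were HepG2 CAGA-GFP in 1% FBS DMEM, stimulated with 500 pg/mL TGF-beta after compound addition. %Activity was normalised to no-cell wells (complete cell-killing) and DMSO (no toxicity), and curves were fitted and classified.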
TGFb SMAD3 inh: blocks TGF-b signaling. 410,000 tested, 1.2% active. Potency, µM (doses to about 46.1 µM), actives largely listed as inhibitors. HepG2 CAGA-GFP TGF-b/SMAD3 reporter, GFP fluorescence, 18 h; TGF-beta stimulated, 500 pg/mL final. AID 588855; further: nearly all actives have a fitted effect of over 65% in size
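First, reporter cells (HEPG2 CAGA-GFP) rested 2 h at 37 degrees C. Next, compounds were pinned in and TGF-beta added to 500 pg/mL final. After 18 h, GFP was imaged per cell and summed per well.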
HT1080 IDH1KD tx: kills HT-1080 cells with IDH1 knockdown; HT-1080 IDH1 knockdown viability, ATP luminescence, 48 h; Potency, µM (highest dose often 46.1 µM), hits mostly cytotoxic; 360,000 tested, 2% active; AID 686971
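% activity derives from luminescence (CellTiter-Glo), normalised to DMSO and no-cell wells. HT-1080-IDH1KD cells, 750/well, had 48 h compound exposure at 37 °C.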
HT1080NT lethal: kills 2HG-producing HT-1080-NT fibrosarcoma cells | 360,000 tested, 1.6% active | Potency, µM (titrated, usually from 46.1 µM), actives largely listed as cytotoxic | HT-1080-NT fibrosarcoma viability, CellTiter-Glo ATP luminescence, 48 h;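 further: NT is the 2HG producing partner of a matched IDH1 knockdown line; nearly all actives have a fitted effect of over 55% in size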
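750 cells/well, RPMI + 5% FBS; 2 h settle, compound pin-transfer, 48 h at 37 degrees C. CellTiter-Glo 10 min RT, luminescence. Normalized to DMSO and media-only wells.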
A number is an active result; n = inactive; u = inconclusive; x = no result given. The call rests on the fitted dose curve; in most records, active means well fitted curve in the direction sought with a large enough effect; inconclusive means small, poorly fitted or top-dose-only effect, or another doubt; inactive means no such curve, though single readings can be large; an effect the other way counts as inactive or inconclusive.

SMILES | ATXN viability | ATXN2 expr inh | HepG2 viability | TGFb SMAD3 inh | HT1080 IDH1KD tx | HT1080NT lethal
O=c1cc(N/N=C/c2ccccc2)[nH]c(=O)[nH]1 | u | u | n | n | 7.3µM | 3.7µM
O=C1NC(c2ccc(O)cc2)Nc2ccccc21 (stereo not drawn) | n | n | n | n | u | u
CC(C)(C)NCC(O)COc1ccccc1OCC1CCCO1 (stereo not drawn) | n | n | x | x | x | x
COc1ccccc1NC(=S)NC12CN3CN(CN(C3)C1)C2 | n | n | n | n | n | n
CC(C)(C)OC(=O)NCCCCCNC(=O)c1[nH]cnc1C(=O)Nc1ccc(Cl)cc1 | u | u | 18µM | u | u | u
Cc1ccc(CSc2nc3cccnc3n2Cc2nc(-c3ccccc3F)oc2C)cc1 | x | x | n | u | x | x
Ic1ccc(Nc2nc(NCCN3CCOCC3)nc(N3CCCC3)n2)cc1 | x | x | n | u | x | x
COC(=O)c1[nH]c2c(c1C)C(=O)CC(c1ccc(OC)cc1)C2 (stereo not drawn) | n | n | n | n | n | n
Cn1nc(C(=O)Oc2cc(=O)n(C)c3ccccc23)c2ccccc2c1=O | 0.22µM | x | n | n | n | n
Cc1cc2ccccc2cc1C(=O)c1ccccc1 | n | n | n | n | n | n
Cc1cnc(C)c(-c2ccc(O)c(CN3CCN(C=O)CC3)c2)n1 | n | x | x | x | x | x
CCOc1ccccc1C(=O)N1CCN(c2cccc(Cl)c2)CC1 | n | n | n | u | 0.11µM | 0.25µM
CCOC(=O)Cn1cc(/C=N/N2C(=O)C3C4C=CC(C4)C3C2=O)c2ccccc21 (stereo not drawn) | n | n | n | 6.31µM | n | n
CN1C/C(=C/c2cccnc2)C(=O)/C(=C/c2cccnc2)C1 | u | 20µM | n | 2.8µM | u | u
COc1cccc(/C=N/Nc2nccnc2Cl)c1O | u | 5.6µM | 11µM | n | u | u
COc1ccccc1C(=O)NNC(=S)NC(=O)c1cc(OC)c(OC)c(OC)c1 | n | u | n | n | u | n
O=C(CN1C(=O)NC2NC(=O)NC21)N/N=C/c1ccccc1O (stereo not drawn) | n | n | n | n | n | n
CCCN(CCC)CCCNC(=O)Cn1ncc2c3ccccc3n(Cc3ccccc3F)c2c1=O | 14µM | u | n | n | x | x
CC(C)C(N)c1csc(NC(=O)Nc2ccc(OC(F)(F)F)cc2)n1 (stereo not drawn) | 20µM | u | 20µM | 20µM | 21µM | 8.2µM
O=C(N/N=C/c1ccccc1)c1ccc(CN2C(=O)c3cccc4cccc2c34)cc1 | n | n | n | n | u | 21µM
COc1ccc(S(=O)(=O)c2c(SC)nn(Cc3ccccc3C)c2NC(C)=O)cc1 | u | n | n | n | x | x
Cc1ccc2nc(-c3ccc(NC(=S)NC4CC(C)(C)NC(C)(C)C4)cc3)sc2c1 | u | n | 12.6µM | u | u | 23.1µM
C=CCn1c(Sc2ncc([N+](=O)[O-])s2)n[nH]c1=O | 30µM | u | n | 3.5µM | 5.2µM | 5.8µM
C/C(=N\NC(=O)C1CCCN(S(=O)(=O)c2ccccc2)C1)c1ccncc1 (stereo not drawn) | n | n | n | n | n | n
CN1CCOC(=O)/C1=N/Nc1cc(Cl)ccc1Cl | n | n | n | n | 21µM | u
c1ccc(Cn2sc(=Nc3ccccc3)nc2-c2ccccc2)cc1 | x | x | n | n | x | x
